Data as given in PubChem BioAssay AID686964 (The Scripps Research Institute Molecular Screening Center, 2013).
About 1,100 (0.3%) of roughly 370,000 compounds were called active. Only a selection was taken, and actives are over-represented in it overall. A number with no mark means an inactive call. Cut-off read from the data, not from the text of the source: active = inhibition above about 13%; inactive = the rest.

The compounds below were run against Methyl-CpG-binding domain protein 2 (Homo sapiens) (UniProt Q9UBB5) (assay: inhibitors of MBD2 binding to methylated DNA, primary screen, biochemical, TR-FRET, DNA-binding domain, human (AID 686964)). Conditions: MBD2 binding to methylated oligonucleotide, at 4.4 µM, hits give high values.
Sequence of Methyl-CpG-binding domain protein 2 (Homo sapiens) (Q9UBB5 whole entry, looked up, the tested form may be a part): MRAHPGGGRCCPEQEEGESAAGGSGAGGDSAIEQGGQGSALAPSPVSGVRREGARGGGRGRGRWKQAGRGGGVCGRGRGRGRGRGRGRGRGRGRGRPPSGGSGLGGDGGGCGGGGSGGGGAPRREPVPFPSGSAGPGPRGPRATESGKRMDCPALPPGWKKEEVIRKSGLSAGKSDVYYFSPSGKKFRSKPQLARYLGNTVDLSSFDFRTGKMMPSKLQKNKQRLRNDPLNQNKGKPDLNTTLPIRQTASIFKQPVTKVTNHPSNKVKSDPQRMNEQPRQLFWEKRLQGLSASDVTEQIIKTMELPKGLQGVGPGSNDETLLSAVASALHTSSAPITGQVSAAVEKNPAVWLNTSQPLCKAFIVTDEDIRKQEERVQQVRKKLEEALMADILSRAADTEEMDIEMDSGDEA

SMILES	inhibition
COc1ccc(Cn2cc(CN3[C@@H](CC(C)C)COc4cc(Br)ccc4S3(=O)=O)nn2)cc1	0.36%
COc1ccc(CSc2nnc(-c3cccc(C)c3)n2C)cc1	0%
COc1ccc(Cl)cc1NC(=O)CCS(=O)(=O)c1ccc(Br)cc1	26.3% (active)
COc1ccc(S(=O)(=O)N2CCOCC2)cc1NC(=O)c1ccc(OCC(C)C)c(OC)c1	0.42%
COc1ccc2[nH]c3c(C)c4cc[n+](C)cc4c(C)c3c2c1	109% (active)
C[C@H]1[C@H](NC(=O)c2cccc(N(C)C)c2)CC[C@@]23CCCN2C(=O)CCC[C@@H]13	-0.56%
COC(=O)c1c(NC(=O)c2ccc(S(=O)(=O)N3CCOCC3)cc2)sc2c1CCN(C(C)C)C2	13.3% (active)
C=CCN1C(=O)[C@@H](CC(=O)N2CCN(C(=O)OCC)CC2)[C@]2(C(=O)OCC)CCCCC/C=C/12	4.9%
CCCN(CC(=O)NC(=O)NC1CCCCC1)CC(=O)Nc1cc(Cl)ccc1Cl	-5.45%
O=C(c1ccncc1)N1CC[C@H]2[C@H](CCCN2Cc2ccc(F)cc2)C1	-6.65%
COC(=O)c1ccc2nc(-c3ccc(C)cc3)c(Cc3ccc(OC)cc3C)n2c1	7.16%
COc1ccc(C2Nc3ccccc3C(=O)N2Cc2cccs2)cc1COc1c(C)cccc1C (stereo not drawn)	-1.94%
CSc1nnc(-c2ccc(C(F)(F)F)cn2)o1	2.79%
CC(C)Oc1ccc(C2NC(=O)NC2=O)cc1 (stereo not drawn)	15.2% (active)
O=C(NC1CCCCN(Cc2ccc(Cl)cc2)C1=O)c1ccc(Br)cc1 (stereo not drawn)	-2.53%
COCCNC(=O)c1cc2c(Br)ccc(Br)c2nc1N	1.97%
CCN(Cc1ccncc1)C(=O)c1cccc(S(=O)(=O)N2CCOCC2)c1	0.65%

SMILES	inhibition
CC(C)CC(CC(C)C)=NNC(=O)c1ccc(CSc2nncn2C)cc1	-5.89%
Cc1ccc(NC(=O)C2CC(=O)N(c3ccc4c(c3)OCCO4)C2)cc1S(=O)(=O)N1CCCCCC1 (stereo not drawn)	2.94%
Cc1c(C(=O)N2CC(C)OC(C)C2)sc2nc(-c3ccccc3)cn12 (stereo not drawn)	-0.32%
CCOc1nc(OCC)nc(-n2cc(-c3ccccc3)nn2)n1	-0.3%
COc1ccccc1C(=O)Nn1cnnc1	3.63%
Cc1c(C(=O)NCCN(C)C)oc2ccc(S(=O)(=O)N3CCCC3)cc12	4.85%
O=C(Nc1cc(F)cc(F)c1)OC1CCC12CCC(c1ccccc1)CC2 (stereo not drawn)	0.3%
O=c1ccc2c(-c3ccccc3S(=O)(=O)O)c3ccc(O)c(O)c3oc-2c1O	97.2% (active)
Cc1cccc(CN2CCN(C3CN(Cc4ccccc4)S(=O)(=O)C3)CC2)c1 (stereo not drawn)	1.18%
COc1ccc2c(c1)c(=Cc1ccc(N(C)C)cc1)c1cc(-c3ccccc3)[n+](C)n12	29.6% (active)
CCn1cc(C(=O)N2CC(C)CC(C)C2)c(=O)c2cc(S(=O)(=O)N3CCCC3)ccc21 (stereo not drawn)	-7.45%
CC1CCCN(CCOCCOc2ccccc2-c2ccccc2)C1 (stereo not drawn)	-4.99%
COC(=O)[C@]12C[C@H](CC(=O)NCCC(C)C)C(=O)N(CCc3ccc(OC)c(OC)c3)C1=C[C@H](C(C)(C)C)O[C@@H]2C	19.2% (active)
CCc1noc(C)c1C(=O)N1CCN(S(=O)(=O)c2cccc(C(F)(F)F)c2)CC1	-5.25%
COC(=O)c1cc2c(c3c4ccccc4n(S(=O)(=O)c4cccc(C)c4)c13)C(=O)N(Cc1ccccc1)C2	0.83%
Cc1ccccc1C(=O)N[C@H](C(=O)N1CCC[C@H]1C(=O)NCc1ccccc1)C(C)C	-4.41%
